“And” between values parts separate entries of the source, which are not always exact repeats. Identical values can stand only once. Hit rate of the full screen: of about 5,500 compounds, about 2,000 (36%) were called active. Roughly 18% stayed inconclusive and do not appear here. No stated cut-off is given here; in the data, active means normalized growth mostly below about 0.91 (no sharp cut-off); inconclusive means no clear call, values can overlap the other calls; inactive means mostly above about 0.92. This is one part of the list.
Test: chemical genetic growth profiling, strain panel (AID 1159580);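 further: tested at 20 µM; growth read once vehicle control cultures reached saturation at 30 °C; 1 = growth at the plate median or of vehicle wells; lower values mean less growth of the strain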
Details: growth OD

Measured: normalized growth

CN1CCN(CC(=O)N2c3ccccc3C(=O)Nc3cccnc32)CC1
inactive: S. cerevisiae deletion strains, locus YJR075W, strain HOC1, hits give low values 1.01 and 0.992 | S. cerevisiae deletion strains, locus YKL009W, strain mrt4, hits give low values 0.998 | S. cerevisiae deletion strains, locus YKL068W, hits give low values 1 | S. cerevisiae deletion strains, locus YKL085W, strain MDH1 (second series), hits give low values 1.02 | S. cerevisiae deletion strains, locus YKL085W, strain MDH1, hits give low values 1.02 | S. cerevisiae deletion strains, locus YKL160W, strain elf1, hits give low values 1.01 | S. cerevisiae deletion strains, locus YKL190W, strain CNB1, hits give low values 1.01 | S. cerevisiae deletion strains, locus YKR001C, strain vps1, hits give low values 1.01 | S. cerevisiae deletion strains, locus YKR026C, strain gcn3, hits give low values 1.01 | S. cerevisiae deletion strains, locus YKR091W, strain srl3, hits give low values 1 | S. cerevisiae deletion strains, locus YLL001W, strain dnm1, hits give low values 1.01 | S. cerevisiae deletion strains, locus YLL026W, hits give low values 1.02 | S. cerevisiae deletion strains, locus YLL041C, strain sdh2, hits give low values 1.01 | S. cerevisiae deletion strains, locus YLR027C, strain aat2, hits give low values 1 | S. cerevisiae deletion strains, locus YLR039C, strain RIC1, hits give low values 1.04 | S. cerevisiae deletion strains, locus YLR058C, strain SHM2, hits give low values 1.02 | S. cerevisiae deletion strains, locus YLR102C, strain apc9, hits give low values 1.02 | S. cerevisiae deletion strains, locus YLR113W, strain HOG1, hits give low values 0.989 | S. cerevisiae deletion strains, locus YLR221C, strain rsa3, hits give low values 1.01 | S. cerevisiae deletion strains, locus YLR258W, strain gsy2, hits give low values 1.02 | S. cerevisiae deletion strains, locus YLR262C, strain YPT6 (second series), hits give low values 0.992 | S. cerevisiae deletion strains, locus YLR262C, strain YPT6, hits give low values 1.04 | S. cerevisiae deletion strains, locus YLR268W, strain sec22, hits give low values 1.03 | S. cerevisiae deletion strains, locus YLR320W, strain mms22, hits give low values 1.02 | S. cerevisiae deletion strains, locus YLR330W, strain CHS5, hits give low values 1.01 | S. cerevisiae deletion strains, locus YLR342W, strain FKS1 (second series), hits give low values 1.05 | S. cerevisiae deletion strains, locus YLR342W, strain FKS1, hits give low values 1.01 | S. cerevisiae deletion strains, locus YLR357W, strain rsc2, hits give low values 1.05 | S. cerevisiae deletion strains, locus YLR370C, strain arc18, hits give low values 1.03 | S. cerevisiae deletion strains, locus YLR371W, strain rom2, hits give low values 1.03 | S. cerevisiae deletion strains, locus YLR384C, strain iki3, hits give low values 1.02 | S. cerevisiae deletion strains, locus YLR418C, strain cdc73, hits give low values 1.05 | S. cerevisiae deletion strains, locus YML016C, strain PPZ1, hits give low values 1.01 | S. cerevisiae deletion strains, locus YML032C, strain rad52, hits give low values 1.01 | S. cerevisiae deletion strains, locus YML120C, strain ndi1, hits give low values 1 | S. cerevisiae deletion strains, locus YML124C, strain tub3, hits give low values 1.02 | S. cerevisiae deletion strains, locus YMR058W, strain fet3, hits give low values 1.04 | S. cerevisiae deletion strains, locus YMR078C, strain ctf18, hits give low values 1.01 | S. cerevisiae deletion strains, locus YMR125W, strain sto1, hits give low values 1.01 | S. cerevisiae deletion strains, locus YMR129W, hits give low values 1.02 | S. cerevisiae deletion strains, locus YMR205C, strain PFK2, hits give low values 1.04 | S. cerevisiae deletion strains, locus YMR223W, strain ubp8, hits give low values 1.01 | S. cerevisiae deletion strains, locus YMR231W, strain pep5, hits give low values 1.02 | S. cerevisiae deletion strains, locus YMR263W, strain SAP30, hits give low values 1.01 | S. cerevisiae deletion strains, locus YMR307W, strain GAS1, hits give low values 1.07 | S. cerevisiae deletion strains, locus YNL067W, strain RPL9B, hits give low values 1.01 | S. cerevisiae deletion strains, locus YNL071W, strain lat1, hits give low values 1.03 | S. cerevisiae deletion strains, locus YNL128W, strain TEP1, hits give low values 1.03 | S. cerevisiae deletion strains, locus YNL153C, strain GIM3, hits give low values 1.01 | S. cerevisiae deletion strains, locus YNL175C, strain NOP13, hits give low values 0.985 | S. cerevisiae deletion strains, locus YNL183C, strain NPR1, hits give low values 0.938 | S. cerevisiae deletion strains, locus YNL197C, strain WHI3, hits give low values 0.982 | S. cerevisiae deletion strains, locus YNL209W, strain ssb2, hits give low values 1.02 | S. cerevisiae deletion strains, locus YNL224C, strain SQS1, hits give low values 1.01 | S. cerevisiae deletion strains, locus YNL233W, strain BNI4, hits give low values 1.01 | S. cerevisiae deletion strains, locus YNL248C, strain rpa49, hits give low values 1.03 | S. cerevisiae deletion strains, locus YNL250W, strain rad50, hits give low values 1.01 | S. cerevisiae deletion strains, locus YNL271C, strain bni1, hits give low values 1.01 | S. cerevisiae deletion strains, locus YNL298W, strain CLA4, hits give low values 1.02 | S. cerevisiae deletion strains, locus YNL307C, strain MCK1, hits give low values 1.03 | S. cerevisiae deletion strains, locus YNL322C, strain KRE1 (second series), hits give low values 1.02 | S. cerevisiae deletion strains, locus YNL322C, strain KRE1, hits give low values 1.01 | S. cerevisiae deletion strains, locus YNR049C, strain mso1, hits give low values 1 | S. cerevisiae deletion strains, locus YNR052C, strain pop2, hits give low values 1.03 | S. cerevisiae deletion strains, locus YOL006C, strain TOP1, hits give low values 1.05 | S. cerevisiae deletion strains, locus YOL012C, strain htz1 0.832 | S. cerevisiae deletion strains, locus YOL147C, strain pex11, hits give low values 1.04 | S. cerevisiae deletion strains, locus YOR001W, strain rrp6, hits give low values 1.02 | S. cerevisiae deletion strains, locus YOR061W, strain CKA2, hits give low values 1.01 | S. cerevisiae deletion strains, locus YOR069W, strain VPS5, hits give low values 1.01 | S. cerevisiae deletion strains, locus YOR070C, strain gyp1, hits give low values 1.02 | S. cerevisiae deletion strains, locus YOR080W, strain dia2, hits give low values 1.01 | S. cerevisiae deletion strains, locus YOR083W, strain WHI5 (second series), hits give low values 0.986 | S. cerevisiae deletion strains, locus YOR083W, strain WHI5, hits give low values 0.967 | S. cerevisiae deletion strains, locus YOR106W, strain vam3, hits give low values 1.02 | S. cerevisiae deletion strains, locus YOR136W, strain idh2, hits give low values 1.01 | S. cerevisiae deletion strains, locus YOR144C, strain elg1, hits give low values 1.02 | S. cerevisiae deletion strains, locus YOR184W, strain ser1, hits give low values 1.01 | S. cerevisiae deletion strains, locus YOR231W, strain MKK1, hits give low values 0.983 | S. cerevisiae deletion strains, locus YOR265W, strain rbl2, hits give low values 1.01 | S. cerevisiae deletion strains, locus YOR270C, strain vph1, hits give low values 1.06 | S. cerevisiae deletion strains, locus YOR290C, strain snf2, hits give low values 1.02 | S. cerevisiae deletion strains, locus YOR316C, strain cot1, hits give low values 1.02 | S. cerevisiae deletion strains, locus YPL051W, strain arl3, hits give low values 1.01 | S. cerevisiae deletion strains, locus YPL055C, strain LGE1, hits give low values 1.01 | S. cerevisiae deletion strains, locus YPL078C, strain atp4, hits give low values 1.02 | S. cerevisiae deletion strains, locus YPL106C, strain sse1, hits give low values 1.03 | S. cerevisiae deletion strains, locus YPL240C, strain hsp82, hits give low values 1 | S. cerevisiae deletion strains, locus YPL241C, strain CIN2, hits give low values 1.01 and 0.991 | S. cerevisiae deletion strains, locus YPL256C, strain CLN2, hits give low values 0.978 | S. cerevisiae deletion strains, locus YPR119W, strain clb2, hits give low values 1.01 | S. cerevisiae deletion strains, locus YPR141C, strain kar3, hits give low values 1.02 | S. cerevisiae deletion strains, locus YPR163C, strain tif3, hits give low values 1.03 | S. cerevisiae deletion strains, locus YPR167C, strain met16, hits give low values 1.02 | S. cerevisiae deletion strains, strain wtn01, hits give low values 1.01 | S. cerevisiae strains, strain wild type, hits give low values 1.01
